Measured values published in the supplement of paper PMC12669032.

Key:
Assay in all cases: growth AUC relative to DMSO control (median of replicates) (fraction); higher = more growth (less inhibition), active = hit call of the paper
Settings in all cases: 20 µM; 24 h;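 active = AUC reduced over 20% with Padj below 0.05 in at least 2 of 3 replicates; inactive = otherwise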
Akkermansia muciniphila = tested on: Akkermansia muciniphila
Outline: (§1)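 Each value is the median of three biological replicates, grown on separate days, of a gut bacterial monoculture incubated anaerobically at 37 °C in mGAM with 20 µM compound (1% DMSO). Cultures started at OD600 0.05 and were read at OD600 hourly for 24 h, with the minimum OD set to 0. Area under the growth curve was normalised to the plate median of solvent-only wells, or to row and column medians on the industrial chemical plate.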

Bacteroides caccae = tested on: Bacteroides caccae
Outline: as §1

Bacteroides clarus = tested on: Bacteroides clarus
Outline: as §1

Bacteroides dorei = tested on: Bacteroides dorei
Outline: as §1

Bacteroides stercoris = tested on: Bacteroides stercoris
Outline: as §1

[1] = tested on: Bacteroides thetaiotaomicron
Outline: as §1

Bacteroides uniformis = tested on: Bacteroides uniformis
Outline: as §1

[2] = tested on: Bifidobacterium longum subsp. longum
Outline: as §1

Clostridium difficile = tested on: Clostridium difficile
Outline: as §1

Collinsella aerofaciens = tested on: Collinsella aerofaciens
Outline: as §1

Coprococcus comes = tested on: Coprococcus comes
Outline: as §1

Escherichia coli ED1a = tested on: Escherichia coli ED1a
Outline: as §1

Escherichia coli IAI1 = tested on: Escherichia coli IAI1
Outline: as §1

Eubacterium rectale = tested on: Eubacterium rectale
Outline: as §1

[3] = tested on: Fusobacterium nucleatum subsp. animalis
Outline: as §1

Lactobacillus gasseri = tested on: Lactobacillus gasseri
Outline: as §1

Lactobacillus paracasei = tested on: Lactobacillus paracasei
Outline: as §1

Odoribacter splanchnicus = tested on: Odoribacter splanchnicus
Outline: as §1

[4] = tested on: Parabacteroides distasonis
Outline: as §1

Parabacteroides merdae = tested on: Parabacteroides merdae
Outline: as §1

Measured: growth AUC

CCCCCCCCCCCCC1=C(OC(C)=O)C(=O)c2ccccc2C1=O
active: Collinsella aerofaciens 0.0278 | Lactobacillus gasseri 0.504
inactive: Akkermansia muciniphila 1.04 | Bacteroides caccae 0.926 | Bacteroides clarus 0.934 | Bacteroides dorei 0.969 | Bacteroides stercoris 0.988 | [1] 0.996 | Bacteroides uniformis 0.987 | [2] 0.827 | Clostridium difficile 0.926 | Coprococcus comes 0.863 | Escherichia coli ED1a 1 | Escherichia coli IAI1 0.975 | Eubacterium rectale 0.889 | [3] 1.02 | Lactobacillus paracasei 0.894 | Odoribacter splanchnicus 0.959 | [4] 0.933 | Parabacteroides merdae 0.878

CCSC(=O)N(CC)C1CCCCC1
inactive: Akkermansia muciniphila 0.936 | Bacteroides caccae 0.998 | Bacteroides clarus 0.974 | Bacteroides dorei 1.02 | Bacteroides stercoris 1.06 | [1] 1.01 | Bacteroides uniformis 1.01 | [2] 1.01 | Clostridium difficile 1.01 | Collinsella aerofaciens 1.09 | Coprococcus comes 0.988 | Escherichia coli ED1a 0.987 | Escherichia coli IAI1 1.03 | Eubacterium rectale 1.01 | [3] 1.01 | Lactobacillus gasseri 1.2 | Lactobacillus paracasei 1 | Odoribacter splanchnicus 0.975 | [4] 1.07 | Parabacteroides merdae 1.03

OC(c1ccc(F)cc1)(c1cncnc1)c1ccccc1Cl (stereo not given)
active: Parabacteroides merdae 0.782
inactive: Akkermansia muciniphila 0.95 | Bacteroides caccae 0.993 | Bacteroides clarus 0.951 | Bacteroides dorei 0.966 | Bacteroides stercoris 0.991 | [1] 0.942 | Bacteroides uniformis 0.954 | [2] 1.01 | Clostridium difficile 0.966 | Collinsella aerofaciens 0.988 | Coprococcus comes 0.962 | Escherichia coli ED1a 0.996 | Escherichia coli IAI1 1.01 | Eubacterium rectale 0.965 | [3] 1.06 | Lactobacillus gasseri 0.969 | Lactobacillus paracasei 1.02 | Odoribacter splanchnicus 0.931 | [4] 1

COP(=O)(OC)C(O)C(Cl)(Cl)Cl (stereo not given)
inactive: Akkermansia muciniphila 0.955 | Bacteroides caccae 1.04 | Bacteroides clarus 1.01 | Bacteroides dorei 1 | Bacteroides stercoris 1.01 | [1] 1.01 | Bacteroides uniformis 1.02 | [2] 1.02 | Clostridium difficile 1 | Collinsella aerofaciens 1.01 | Coprococcus comes 1.03 | Escherichia coli ED1a 1.02 | Escherichia coli IAI1 1.01 | Eubacterium rectale 1.08 | [3] 0.973 | Lactobacillus gasseri 1 | Lactobacillus paracasei 1.02 | Odoribacter splanchnicus 0.965 | [4] 1.04 | Parabacteroides merdae 1

CCC/C(=N\OCC)C1=C(O)CC(CC(C)SCC)CC1=O (stereo not given)
inactive: Akkermansia muciniphila 0.936 | Bacteroides caccae 1.01 | Bacteroides clarus 0.989 | Bacteroides dorei 1.02 | Bacteroides stercoris 0.974 | [1] 0.992 | Bacteroides uniformis 1.01 | [2] 0.85 | Clostridium difficile 1.01 | Collinsella aerofaciens 1.01 | Coprococcus comes 0.986 | Escherichia coli ED1a 0.986 | Escherichia coli IAI1 0.973 | Eubacterium rectale 0.937 | [3] 0.867 | Lactobacillus gasseri 0.964 | Lactobacillus paracasei 0.978 | Odoribacter splanchnicus 0.979 | [4] 0.991 | Parabacteroides merdae 0.988

COP(=S)(OC)Oc1cc(Cl)c(Br)cc1Cl
inactive: Akkermansia muciniphila 0.9 | Bacteroides caccae 0.961 | Bacteroides clarus 0.966 | Bacteroides dorei 0.995 | Bacteroides stercoris 1.03 | [1] 0.963 | Bacteroides uniformis 1.01 | [2] 0.971 | Clostridium difficile 0.966 | Collinsella aerofaciens 0.978 | Coprococcus comes 0.982 | Escherichia coli ED1a 0.987 | Escherichia coli IAI1 0.965 | Eubacterium rectale 1.03 | [3] 0.952 | Lactobacillus gasseri 1.06 | Lactobacillus paracasei 0.996 | Odoribacter splanchnicus 1.02 | [4] 0.946 | Parabacteroides merdae 0.917

CCc1nn(C)c(C(=O)NCc2ccc(Oc3ccc(C)cc3)cc2)c1Cl
inactive: Akkermansia muciniphila 0.877 | Bacteroides caccae 0.935 | Bacteroides clarus 0.932 | Bacteroides dorei 0.974 | Bacteroides stercoris 0.633 | [1] 0.967 | Bacteroides uniformis 0.984 | [2] 0.81 | Clostridium difficile 1.04 | Collinsella aerofaciens 0.952 | Coprococcus comes 0.959 | Escherichia coli ED1a 0.986 | Escherichia coli IAI1 0.997 | Eubacterium rectale 0.96 | [3] 0.952 | Lactobacillus gasseri 1.1 | Lactobacillus paracasei 0.942 | Odoribacter splanchnicus 0.896 | [4] 0.947 | Parabacteroides merdae 0.975

O=C(O)C1(O)c2ccccc2-c2ccc(Cl)cc21 (stereo not given)
inactive: Akkermansia muciniphila 0.865 | Bacteroides caccae 0.979 | Bacteroides clarus 0.935 | Bacteroides dorei 1.08 | Bacteroides stercoris 1.04 | [1] 0.958 | Bacteroides uniformis 0.984 | [2] 0.936 | Clostridium difficile 0.993 | Collinsella aerofaciens 1.03 | Coprococcus comes 0.972 | Escherichia coli ED1a 0.998 | Escherichia coli IAI1 0.975 | Eubacterium rectale 0.947 | [3] 0.982 | Lactobacillus gasseri 1.05 | Lactobacillus paracasei 0.997 | Odoribacter splanchnicus 1.01 | [4] 0.979 | Parabacteroides merdae 0.987

CC(C)(C)C(O)C(Oc1ccc(Cl)cc1)n1cncn1 (stereo not given)
inactive: Akkermansia muciniphila 0.947 | Bacteroides caccae 0.985 | Bacteroides clarus 0.996 | Bacteroides dorei 1 | Bacteroides stercoris 1.17 | [1] 0.986 | Bacteroides uniformis 1.04 | [2] 0.943 | Clostridium difficile 1.08 | Collinsella aerofaciens 1.03 | Coprococcus comes 0.998 | Escherichia coli ED1a 1.01 | Escherichia coli IAI1 1.02 | Eubacterium rectale 0.97 | [3] 1.07 | Lactobacillus gasseri 1.02 | Lactobacillus paracasei 1.04 | Odoribacter splanchnicus 1.03 | [4] 1.02 | Parabacteroides merdae 0.998

C=CCN=C=S
inactive: Akkermansia muciniphila 0.98 | Bacteroides caccae 0.968 | Bacteroides clarus 0.993 | Bacteroides dorei 1.01 | Bacteroides stercoris 0.977 | [1] 1.02 | Bacteroides uniformis 1.02 | [2] 0.999 | Clostridium difficile 1.01 | Collinsella aerofaciens 1.02 | Coprococcus comes 1 | Escherichia coli ED1a 1.01 | Escherichia coli IAI1 0.979 | Eubacterium rectale 0.974 | [3] 1.06 | Lactobacillus gasseri 1.05 | Lactobacillus paracasei 0.991 | Odoribacter splanchnicus 1 | [4] 0.996 | Parabacteroides merdae 1.03

O=[N+]([O-])c1cc(C(F)(F)F)c(Cl)c([N+](=O)[O-])c1Nc1ncc(C(F)(F)F)cc1Cl
inactive: Akkermansia muciniphila 1.01 | Clostridium difficile 0.914 | Collinsella aerofaciens 0.886 | Coprococcus comes 0.953 | Escherichia coli ED1a 0.98 | Escherichia coli IAI1 0.986 | Eubacterium rectale 0.995 | [3] 0.885 | Lactobacillus gasseri 0.807 | Odoribacter splanchnicus 1.02 | [4] 0.905
active: Bacteroides caccae 0.55 | Bacteroides clarus 0.322 | Bacteroides dorei 0.672 | Bacteroides stercoris 0.00814 | [1] 0.0138 | Bacteroides uniformis 0.0147 | [2] 0.705 | Lactobacillus paracasei 0.578 | Parabacteroides merdae 0.0369

CCCCC(CC)COC(=O)c1ccccc1C(=O)OCC(CC)CCCC (stereo not given)
inactive: Akkermansia muciniphila 1.03 | Bacteroides caccae 0.989 | Bacteroides clarus 0.993 | Bacteroides dorei 0.963 | Bacteroides stercoris 0.898 | [1] 0.993 | Bacteroides uniformis 1.03 | [2] 0.984 | Clostridium difficile 0.977 | Collinsella aerofaciens 0.888 | Coprococcus comes 0.999 | Escherichia coli ED1a 0.983 | Escherichia coli IAI1 0.977 | Eubacterium rectale 1.02 | [3] 1 | Lactobacillus gasseri 0.892 | Lactobacillus paracasei 1.07 | Odoribacter splanchnicus 1.1 | [4] 0.985 | Parabacteroides merdae 0.965

Cc1cc(Cl)ccc1N=CN(C)C.Cl
inactive: Akkermansia muciniphila 1.06 | Bacteroides caccae 0.997 | Bacteroides clarus 1.01 | Bacteroides dorei 1.03 | Bacteroides stercoris 0.972 | [1] 1.01 | Bacteroides uniformis 0.982 | [2] 1.03 | Clostridium difficile 1.04 | Collinsella aerofaciens 0.978 | Coprococcus comes 1.09 | Escherichia coli ED1a 1 | Escherichia coli IAI1 0.98 | Eubacterium rectale 1.01 | [3] 1.01 | Lactobacillus gasseri 1.01 | Lactobacillus paracasei 1.03 | Odoribacter splanchnicus 1 | [4] 1.02 | Parabacteroides merdae 1.01

CCCSP(=S)(OCC)Oc1ccc(Cl)cc1Cl (stereo not given)
inactive: Akkermansia muciniphila 1.06 | Bacteroides caccae 0.796 | Bacteroides clarus 1.05 | Bacteroides dorei 0.98 | Bacteroides stercoris 1.41 | [1] 0.961 | Bacteroides uniformis 1.01 | [2] 1.07 | Clostridium difficile 1.05 | Collinsella aerofaciens 0.965 | Coprococcus comes 1 | Escherichia coli ED1a 1.05 | Escherichia coli IAI1 1.01 | Eubacterium rectale 1.04 | [3] 1.11 | Lactobacillus gasseri 1.01 | Lactobacillus paracasei 0.984 | Odoribacter splanchnicus 0.778 | [4] 0.984 | Parabacteroides merdae 1.01

CCC1COC(Cn2cncn2)(c2ccc(Cl)cc2Cl)O1 (stereo not given)
inactive: Akkermansia muciniphila 0.893 | Bacteroides caccae 0.992 | Bacteroides clarus 0.935 | Bacteroides dorei 0.976 | Bacteroides stercoris 0.938 | [1] 0.982 | Bacteroides uniformis 0.956 | [2] 0.976 | Clostridium difficile 0.994 | Collinsella aerofaciens 0.94 | Coprococcus comes 0.982 | Escherichia coli ED1a 0.988 | Escherichia coli IAI1 0.96 | Eubacterium rectale 0.755 | [3] 0.917 | Lactobacillus gasseri 1.1 | Lactobacillus paracasei 0.92 | Odoribacter splanchnicus 0.983 | [4] 1 | Parabacteroides merdae 0.948

COC(=O)[C@@H](C)N(C(=O)Cc1ccccc1)c1c(C)cccc1C
inactive: Akkermansia muciniphila 0.957 | Bacteroides caccae 0.968 | Bacteroides clarus 0.98 | Bacteroides dorei 0.964 | Bacteroides stercoris 0.954 | [1] 0.93 | Bacteroides uniformis 0.897 | [2] 1.01 | Clostridium difficile 0.998 | Collinsella aerofaciens 1.03 | Coprococcus comes 0.978 | Escherichia coli ED1a 1.02 | Escherichia coli IAI1 1.02 | Eubacterium rectale 0.991 | [3] 0.913 | Lactobacillus gasseri 0.944 | Lactobacillus paracasei 0.979 | Odoribacter splanchnicus 0.925 | [4] 0.948 | Parabacteroides merdae 0.921
